The values that follow come from PubChem BioAssay (NCI).

Compounds without any hit were thinned out: in the full panel of roughly 83,000, 20% have a hit.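 Method: cells in 96-well plates; compound added at one concentration; 48 h incubation; percent growth measured; values under 10 scored active.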 Unmarked numbers belong to inactive results. Active and inactive are the calls of the source.

This test relates to HL-60(TB) leukemia. Briefly: NCI-60 one-dose screen, 48 h (100 = growth as untreated, 0 = no growth, -100 = all killed). Conditions: 10 µM unless noted.
In the case of `N/C(=N\C(N)=N\c1nc2ccccc2s1)c1cccc(Cl)c1`, the growth was 19.7%.

Take `COC(=O)c1cc(-c2ccccc2)[nH]c1N/N=C/c1c(Cl)cccc1Cl`: the growth was -42.9% (active).

For `Cc1ccc(S(=O)(=O)NN/C(N)=N\S(=O)(=O)c2cc(C)c(Cl)cc2SCc2ccccc2)cc1`, the growth is 83.6%.

For the molecule `CCCCC1CCc2cccc3c(SCC(=O)N(C)c4ccc(Cl)cc4)cc[n+]1c23` (stereo not given), the growth is 91.4%.

With `Cc1nc(O)cc(=O)[nH]1`, the growth was 97%.

In the case of `CC1(C)CC(=O)C2=C(C1)N(c1ccc(OC(F)(F)F)cc1)C(N)=C(C#N)C2c1ccc(Cl)cc1` (stereo not given), the growth is 102%.

`O=C(Nc1c(Cl)cc(Cl)cc1Cl)ON=C1CCCCC1`: the growth is 101%.

As for `O=[N+]([O-])c1ccc(/C=C/C2(CCl)OCCO2)cc1`, the growth is 76.2%.

On to `CC(C)(C)OC(=O)CN1CCc2c(sc3ncnc(N/N=C/c4ccccc4Br)c23)C1`, for which the growth was 92.1%.

As for `COc1cc(NCC(O)CN(CC(C)C)CC(C)C)c2ncccc2c1` (stereo not given), the growth is 62.7%.

For the molecule `Nc1c(C(=O)Nc2cccc(Cl)c2)sc2ncc(Br)cc12`, the growth was 108%.

For `CCCCCCCCSC1=CC(=O)C(OC)=C(OC)C1=O`, the growth is -10.5% (active).

For the molecule `Clc1cccc(Cl)c1/C=C/c1cc(/C=C/c2c(Cl)cccc2Cl)[nH]n1`, the growth is 12.6%.

Consider `C=C(C)[C@@H]1CC[C@]2(C(=O)N3CCN(C)CC3)CC[C@]3(C)[C@H](CC[C@@H]4[C@@](C)(CCC(=O)O)[C@H](C(=C)C)CC[C@]43C)[C@@H]12`, for which the growth is 82.5%.

Consider `CCn1cc(C(=O)NN=C2CCCCCC2)c(=O)c2ccc(C)nc21`, for which the growth was 80.2%.

With `COC(=O)C1NC(=S)N(c2ccc(Cl)cc2)C1/C=C/c1ccccc1` (stereo not given), the growth was 92.8%.

Consider `CCOC(=O)c1cnc2c(cnn2CC)c1NN=C(C)C`, for which the growth was 74.4%.

Take `Cc1cnc(Nc2ccc(OCCN3CCCC3)cc2)nc1NCc1ccco1`: the growth is 81.2%.

Regarding `Cc1cc(NCCCCNc2ccnc3cc(Cl)ccc23)nc(Nc2ccc(C(=O)N3CCCC3)cc2)n1`, the growth was 14.7%.

For `Cc1cc(-c2ccc(N=Nc3c(C)nn(-c4ccc(S(=O)(=O)O)cc4)c3O)c(C)c2)ccc1N=Nc1ccc(O)c(C(=O)O)c1`, the growth is 99%.

Take `OC(COc1ccccc1Cl)CN1CCN(c2ccc(Cl)cc2)CC1` (stereo not given): the growth was 109%.

Consider `NS(=O)(=O)Oc1ccc2c(ccn2C(=O)C23CC4CC(CC(C4)C2)C3)c1`, for which the growth was 97.6%.

In the case of `CC(C)(C#N)Nc1ccccc1`, the growth is 105%.

Regarding `NC(N)=N/N=C/c1ccc(-c2ccc(-c3cc(Cl)cc(Cl)c3)s2)cc1`, the growth was 24.9%.

Regarding `COc1ccc(-c2nc(-c3nc4ccc(C)cc4[nH]3)c3ccccn23)cc1`, the growth is 30.5%.

For `COc1ccc(/C=C/c2nc(Nc3ccc(S(=O)(=O)Nc4nc(C)cc(C)n4)cc3)c3ccccc3n2)cc1`, the growth was 73.6%.

As to `CN(C)c1ccc(/C=C2/C=C(c3ccccc3)OC2=O)cc1`, the growth was 4.38% (active).

`COc1cc2c(=O)n(CCCN(C)C)c3c4cc5c(cc4ccc3c2cc1OC)OCO5`: the growth is 55%.

As to `CCOC(=O)c1ccc(N2C(=O)C(Cl)(c3ccccc3)C2c2ccco2)cc1` (stereo not given), the growth is 66%.

In the case of `COC(=O)[C@H](CCCCNC(=O)OCc1ccccc1)NC(=O)[C@@H](NC(=O)Nc1cc(C(F)(F)F)cc(C(F)(F)F)c1)C(C)C`, the growth is -9.21% [100 µM] (active).

As for `CCCCOc1ccc(NC(=O)Nc2nnc(C)s2)cc1`, the growth was 80.7%.

Turning to `CCS(=O)(=O)c1ncnc2nc[nH]c12`, the growth is 101%.

On to `CNC(=O)c1cccc2cc(Oc3ccnc4cc(OCC5(N)CC5)c(OC)cc34)ccc12`, for which the growth was 91.6%.

`CC(C)(C)c1ccc(O)c(Br)c1`: the growth is 156%.

As for `CC(C)(CC(=O)O)CC(=O)O`, the growth is 103%.

As to `NC(=O)CN1CCN(c2ccccc2Cl)CC1`, the growth was 92.4%.

As to `COc1cc(/C=C2/C=C(c3ccc(C(C)(C)C)cc3)N(CCc3ccc(S(N)(=O)=O)cc3)C2=O)cc(OC)c1OC`, the growth was 20.5%.

In the case of `Cn1ccnc1C(=O)/C=C/c1ccc(C(=O)Nc2c(F)c(F)c(F)c(F)c2F)cc1`, the growth is -22.4% (active).

On to `c1ccc(C2CC(c3cccc(Nc4ccncc4)c3)=NN2c2ccccc2)cc1` (stereo not given), for which the growth was -8.94% (active).

As for `Cc1nn(-c2nc(-c3cc4ccccc4oc3=O)cs2)c(C)c1N=Nc1ccccc1`, the growth was 101%.
